D2 ag-1 = HTS Assay for Allosteric Agonists of the Human D2 Dopamine Receptor: Primary Screen for Agonists. AID 485358, 2010. HEK293 T-REx D2 cells, calcium flux agonist mode. activation, % at 2 µM. 340,000 compounds, 0.53% hits. D(2) dopamine receptor (Homo sapiens), P14416;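 active = activation over 3 SD above normal in the single-dose calcium agonist read, cut at about 30% in these data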
Target sequence (P14416 whole entry, looked up): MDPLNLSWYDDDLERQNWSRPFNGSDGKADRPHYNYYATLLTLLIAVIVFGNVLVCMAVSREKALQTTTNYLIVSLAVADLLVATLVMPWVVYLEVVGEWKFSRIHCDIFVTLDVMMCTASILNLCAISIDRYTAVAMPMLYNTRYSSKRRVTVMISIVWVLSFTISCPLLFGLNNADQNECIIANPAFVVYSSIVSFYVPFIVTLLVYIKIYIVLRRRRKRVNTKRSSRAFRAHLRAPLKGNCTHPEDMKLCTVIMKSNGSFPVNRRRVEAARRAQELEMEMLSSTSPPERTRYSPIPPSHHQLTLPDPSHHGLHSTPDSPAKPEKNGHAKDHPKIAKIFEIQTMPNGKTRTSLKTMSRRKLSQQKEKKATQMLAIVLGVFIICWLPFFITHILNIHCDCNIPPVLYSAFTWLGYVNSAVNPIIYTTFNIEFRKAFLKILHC
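In this primary screen, compounds producing a positive calcium signal within 180 s of addition to tetracycline-induced, force-coupled HEK293 Trex D2 cells are flagged; cells are dye-loaded with a no-wash calcium kit beforehand.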
D2 antagonist = HTS Assay for Allosteric Antagonists of the Human D2 Dopamine Receptor: Primary Screen for Antagonists; inhibition, % at 10 µM; HEK293 TREx D2 cells, calcium flux, dopamine EC80; AID 485344, 2010; 340,000 compounds, 2% hits; D(2) dopamine receptor (Homo sapiens), P14416; in the data active = inhibition above about 30%; inactive = below that, where a call was filed
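Inhibition of EC80 dopamine-driven calcium flux, recorded kinetically, defines activity here; cells are a tetracycline-induced HEK293 T-REx line expressing force-coupled D2.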
D2 PAM-1 = Beta-Arrestin HTS for Positive Allosteric Modulators of the Human D2 Dopamine Receptor: Potentiators; DiscoveRx D2 beta-arrestin cells, luminescence, 90 min; 100% = 57 uM dopamine signal; AID 624464, 2012; 360,000 compounds, 0.23% hits; potentiation, % (concentration not given with the values); D(2) dopamine receptor (Homo sapiens), P14416; in the data active = potentiation above about 50%; inconclusive = mostly about 30% to 49%
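PathHunter D2 cells, attached overnight at 37 deg C, received compound in DMSO plus dopamine at EC20 (50 nM final) for 90 min at 37 deg C. Beta-arrestin recruitment was read as luminescence after 1 h with detection reagent at ambient temperature.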
D2 ag-2 = Beta-Arrestin HTS for Positive Allosteric Modulators of the Human D2 Dopamine Receptor: Agonists. D(2) dopamine receptor (Homo sapiens), P14416. 360,000 compounds, 0.084% hits. DiscoveRx PathHunter D2 beta-arrestin, luminescence, 90 min; 100% = 57 uM dopamine signal. activation, % (test concentration not listed); in the data active = activation above about 40%; inconclusive = between about 15% and that limit
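DiscoveRx PathHunter D2 beta-arrestin cells (2,100/well) attached overnight, then compound-stimulated 90 min at 37 C in HBSS/10 mM HEPES/0.1% Tween-20 buffer; beta-galactosidase complementation read by luminescence after 1 h at ambient temperature. Dopamine 57 uM final (EC100) as control.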
D2 PAM-2 = HTS Assay for Positive Allosteric Modulators of the Human D2 Dopamine Receptor: Primary Screen for Potentiators | D(2) dopamine receptor (Homo sapiens), P14416 | AID 485347, 2010 | 340,000 compounds, 0.34% hits | HEK293 T-REx D2, calcium flux, EC20 dopamine potentiation | potentiation, % at 10 µM;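 active = potentiation over 3 SD above the plate norm, cut at about 30% in these data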
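Tetracycline-induced HEK293 T-REx cells force-coupled to calcium signalling expressed D2; compounds were pin-added after a 10 s baseline, read kinetically 180 s, then an EC20 dopamine challenge followed with a further 180 s calcium read.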
A number is an active result; 0 = inactive; ? = inconclusive; - = no result shown. Rows were chosen to be rich in hits. Some 2.4% of all compounds tested hit in one or more screens of this group.

SMILES | D2 ag-1 | D2 antagonist | D2 PAM-1 | D2 ag-2 | D2 PAM-2
Cc1ccc(S(=O)(=O)N2CCN(C(C)CC(=O)O)CC2)cc1 (stereo not drawn) | 0 | 0 | 0 | 0 | 0
O=C(NCCc1ccc(Cl)cc1)c1ccc(CS(=O)(=O)c2ccc(Cl)cc2)o1 | - | - | - | - | 0
O=c1cc(-c2ccccc2Cl)oc2ccc([N+](=O)[O-])c(O)c12 | 0 | 0 | 0 | 0 | 0
CCOc1ccc(CCNC(=O)c2sc3nc4n(c(=O)c3c2C)CCCC4)cc1 | 0 | - | - | - | 0
S=C1Cc2ccccc2C(c2ccc(Cl)cc2)N1 (stereo not drawn) | 0 | 33 | 0 | 0 | 0
O=C(COC(=O)c1cc[n+]([O-])cc1)NCCc1ccc(Cl)cc1Cl | 0 | 34 | 0 | 0 | 0
COc1ccc(N(C)S(=O)(=O)c2cccc(C(=O)NCC(c3cccs3)N(C)C)c2)cc1 (stereo not drawn) | 0 | 46 | 0 | 0 | 0
Cc1nc([N+](=O)[O-])c(Br)n1CC(=O)c1cccc([N+](=O)[O-])c1 | 0 | 0 | 0 | 0 | 0
O=C(Cc1ccccc1)Nc1ccc(Br)c(Cl)c1 | 0 | 0 | 0 | 0 | 31
COc1ccc(N(C)S(=O)(=O)c2cccc(C(=O)NCC(c3ccco3)N3CCCC3)c2)cc1 (stereo not drawn) | 0 | 0 | 0 | 0 | 0
COc1ccc(-c2ccc(CCC(=O)O)n2-c2ccc(Cl)cc2C)cc1 | 0 | - | - | - | 0
Cc1ccc(S(=O)(=O)N2CCOCC2)cc1C(=O)OC(C)C(=O)c1ccccc1 (stereo not drawn) | 0 | 37 | 0 | 0 | 0
COc1ccc(C=NNc2nc3ccccc3s2)cc1 | - | - | 0 | 0 | -
CC(=O)Nc1ccc(CCCCc2ccc(NC(C)=O)cc2)cc1 | - | - | 0 | 0 | -
O=[N+]([O-])c1ccccc1OCCCNCc1ccccc1 | 0 | 38 | 0 | 0 | 0
CCN(CCCc1ccccc1)CCCc1ccccc1 | 0 | 83 | 0 | 0 | 0
CCOC(=O)C(Cc1cc(C(C)=O)ccc1OCC)C(=O)OCC | 0 | 0 | 0 | 0 | 0
CCOC(=O)Cn1ncc(-c2ccccc2)c1N | 0 | 57 | 0 | 0 | 0
Cc1ccc(C)c(N2CCN(CCCNC(=O)Cn3c(=O)c4cccn4c4cccnc43)CC2)c1 | 0 | 62.7 | 0 | 0 | 0
O=C(CN1CCN(Cc2ccccc2)CC1)N1CCCc2ccccc21 | 0 | 32 | 0 | 0 | 0
Cn1cc(Cl)c(C(=O)N/N=C/c2ccc(OS(=O)(=O)c3ccccc3)cc2)n1 | 0 | 0 | 0 | 0 | 40
O=C(C1CC1)N1CCc2cc(Br)cc(S(=O)(=O)NCCN3CCOCC3)c21 | 0 | 40 | 0 | 0 | 0
CCOCCCNC(=O)c1cc2c(=O)[nH]c3ccccc3c2s1 | 39 | 58 | 0 | ? | 0
CCCCN1C(=O)C(O)(CC(=O)c2ccc(CC)cc2)c2cc(Br)ccc21 (stereo not drawn) | 0 | - | - | - | 0
CCc1ccccc1NC(=O)CCS(=O)(=O)c1cccc2nonc12 | 0 | - | - | - | 0
SMILES | D2 ag-1 | D2 antagonist | D2 PAM-1 | D2 ag-2 | D2 PAM-2
NC(=O)C1CCN(Cc2ccc(OCc3ccccc3)cc2)CC1 | 0 | 0 | 0 | 0 | 0
CC1(Cc2cn(CCC#N)c3ccccc23)OCCO1 | 0 | 0 | 0 | 0 | 0
CC(C(=O)NCC1CCCCC1)N1CCc2ccccc2C1 (stereo not drawn) | 0 | 54.4 | 0 | 0 | 0
CCOc1cccc(N2CCN(CCNC(=O)Nc3ccc(C)cc3)CC2)c1C | 0 | 43.9 | 0 | 0 | 0
COC(=O)/C(=C/c1cccc([N+](=O)[O-])c1)NC(=O)c1ccc(OC)cc1 | 0 | 0 | 0 | 0 | 0
CCc1ccc(NS(=O)(=O)c2ccc(C(=O)N(C)C)s2)cc1 | 0 | - | - | - | 0
COc1ccc(NC(=O)c2ccc3c(c2)C(=O)N(CC2CCCO2)C3=O)cc1 (stereo not drawn) | 0 | 0 | 0 | 0 | 0
c1cc2c(cc1Cn1cnnn1)OCO2 | 0 | 0 | 0 | 0 | 0
Nc1ncccc1OCc1cccc(C(F)(F)F)c1 | 0 | 0 | 0 | 0 | 32
CSCCC(NS(=O)(=O)c1ccc2[nH]c(=O)c(=O)[nH]c2c1)C(=O)O (stereo not drawn) | 0 | 36 | 0 | 0 | 0
COc1cc([N+](=O)[O-])ccc1NC(=O)CCN1C(=O)C2C3CCC(C3)C2C1=O (stereo not drawn) | - | - | 0 | 0 | -
Cc1ccc(CNc2ccc(N3CCOCC3)cc2)s1 | 0 | 0 | 0 | 0 | 0
CCc1nnc(NC(=O)COc2ccc3c(c2)OCO3)s1 | 0 | 0 | 0 | 0 | 30
CCNCCC(=O)N1c2ccccc2Sc2ccc(C(F)(F)F)cc21 | 0 | 73 | 0 | 0 | 0
O=C(c1cc(-c2ccccc2)on1)N1CCN(c2ccccc2)CC1 | 0 | 0 | 0 | 0 | 0
COc1ccc(CNC(=O)C(=O)NCC(c2ccco2)S(=O)(=O)c2ccc(Cl)cc2)cc1 (stereo not drawn) | 0 | - | - | - | 0
CCN(C(=O)CSc1nc2ccccc2n1Cc1cc(C)ccc1C)c1ccccc1 | 0 | - | - | - | 0
CCOC(=O)c1cc2occc2n1Cc1c(F)cccc1Cl | 0 | 31.2 | 0 | 0 | 0
O=C(NC1CCCCC1)c1cc(-c2ccc(F)cc2)on1 | 0 | 0 | 0 | 0 | 39
CC1CCC(NC(=O)c2cc3c(s2)CS(=O)(=O)C3)CC1 (stereo not drawn) | 0 | 41 | 0 | 0 | 0
O=C(CCCn1c(=O)c2sccc2n(Cc2ccc(Cl)cc2)c1=O)NCc1ccc2c(c1)OCO2 | 0 | - | - | - | 0
Cc1ccc(C)c(CN2C(=O)c3ccccc3S(=O)c3ccc(C(=O)NCCc4ccc(Cl)cc4)cc32)c1 (stereo not drawn) | 0 | - | - | - | 0
O=C1C(Cl)=C(N2CCN(Cc3ccccc3)CC2)C(=O)N1c1ccccc1 | 0 | 37 | 0 | 0 | 0
CC(C(=O)Nc1ccccc1)N1CCN(c2ccccn2)CC1 (stereo not drawn) | 40 | 0 | 0 | 0 | 0
COc1ccccc1NC(=O)C(C)OC(=O)C1CC(=O)N(c2ccc3c(c2)OCCO3)C1 (stereo not drawn) | 0 | 0 | 63 | 0 | 0
SMILES | D2 ag-1 | D2 antagonist | D2 PAM-1 | D2 ag-2 | D2 PAM-2
S=C(NC1CCCCC1)NC1CC2CCC(C1)N2Cc1ccccc1 (stereo not drawn) | 0 | 77 | 0 | 0 | 0
CCCCNC(=O)Nc1ccc2c(c1)N(C)C(=O)c1ccccc1S2 | 0 | 46.3 | 0 | 0 | 0
Cc1ccc(-c2nnc(SCC(=O)N/N=C/c3c(C)nn(-c4ccccc4)c3C)n2-c2ccc(C)cc2)cc1 | 0 | 0 | 0 | 0 | 0
COc1ccc(NC(=O)c2nc3nc(C)cc(C(F)F)n3n2)cc1OC | 0 | 0 | 0 | 0 | 0
O=C(CS(=O)(=O)c1ccccc1)Nc1ccccc1Br | - | - | 0 | 0 | -
N#Cc1cnn(-c2ccccc2)c1NC(=O)c1ccccc1F | 0 | 0 | 0 | 0 | 79.8
CCCCN(C(=O)CCC(=O)Nc1cc(C)on1)C(C(=O)NC(C)(C)C)c1ccccc1Cl (stereo not drawn) | 0 | 0 | 0 | 0 | -
O=C(Nc1ccccc1C(=O)Nc1ccncc1)c1cccc([N+](=O)[O-])c1 | - | - | 0 | 0 | 0

Source: PubChem BioAssay
